# Screening results (PubChem BioAssay)
# Only some compounds are listed: those with a hit (about 3.5% of all), similar ones and a draw of the others.
# Sm TGR inh = inhibitors of Schistosoma mansoni thioredoxin glutathione reductase. Q962Y6. AID 485364. Potency, µM (series often up to 114 µM), inactives show at the top dose activity change, negative = inhibition, most hits filed as inhibitors. purified TGR, DTNB reduction, TNB absorbance 405 nm. hit rate 3% among 360,000; note: % is set by controls: 0 for no effect and ±100 for the full control effect; nearly all actives have a fitted effect of over 60% in size
#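 First, TGR (20 nM dispensed) and NADPH were mixed with compound. Second, a 15 min room-temperature incubation followed. Third, further NADPH and then DTNB were added to start the reaction. Finally, TNB absorbance was monitored kinetically.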
# RE007 growth inh = less growth of the S. pombe RE007 Vpr strain. S. pombe RE007 Vpr strain, BacTiter-Glo ATP luminescence, 24 h. Potency, µM (doses to about 92.2 µM), for the others: top-dose activity change, negative = less growth, actives largely listed as inhibitors. hit rate 0.21% among 360,000. AID 651644; active = well fitted falling curve with a large enough effect; inconclusive = small, poorly fitted or top-dose-only effect; inactive = no such curve, though single readings can be large or run the other way; note: % is set by controls: 0 for no effect and ±100 for the full control effect; nearly all actives have a fitted effect of over 50% in size
#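 Fission yeast RE007 carrying one integrated HIV-1 vpr copy, seeded at OD 0.01 in PMG+AL medium with 23 nL pinned compound. Grown 24 h at 30 degrees; viability read by BacTiter-Glo luminescence after 5 min.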
# Giardia FBPA inh = inhibitors of Giardia lamblia fructose-1,6-bisphosphate aldolase; hit rate 0.71% among 290,000; Potency, µM (top dose mostly 59.6 µM), without a hit: top-dose activity, negative = inhibition, hits mostly inhibitors; purified Giardia FBPA; note: % is set by controls: 0 for no effect and ±100 for the full control effect; nearly all actives have a fitted effect of over 55% in size
#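 Giardia FBPA (40 nM reagent) was preincubated 10 min at RT with compound (up to 57.5 uM final), then substrate plus GAPDH/TPI/NAD/arsenate coupling system with diaphorase/resazurin was added; resorufin fluorescence (525/598 nm) was read after 20 min.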
# LmPK inhibitor = blocks Leishmania mexicana pyruvate kinase activity | Potency, µM (doses to about 57.5 µM), for the others: top-dose activity change, negative = inhibition, actives largely listed as inhibitors | Q27686 | hit rate 0.37% among 290,000 | purified LmPK, Kinase-Glo ATP luminescence, 1 h; note: % is set by controls: 0 for no effect and ±100 for the full control effect
# Target sequence (Q27686 whole entry, looked up): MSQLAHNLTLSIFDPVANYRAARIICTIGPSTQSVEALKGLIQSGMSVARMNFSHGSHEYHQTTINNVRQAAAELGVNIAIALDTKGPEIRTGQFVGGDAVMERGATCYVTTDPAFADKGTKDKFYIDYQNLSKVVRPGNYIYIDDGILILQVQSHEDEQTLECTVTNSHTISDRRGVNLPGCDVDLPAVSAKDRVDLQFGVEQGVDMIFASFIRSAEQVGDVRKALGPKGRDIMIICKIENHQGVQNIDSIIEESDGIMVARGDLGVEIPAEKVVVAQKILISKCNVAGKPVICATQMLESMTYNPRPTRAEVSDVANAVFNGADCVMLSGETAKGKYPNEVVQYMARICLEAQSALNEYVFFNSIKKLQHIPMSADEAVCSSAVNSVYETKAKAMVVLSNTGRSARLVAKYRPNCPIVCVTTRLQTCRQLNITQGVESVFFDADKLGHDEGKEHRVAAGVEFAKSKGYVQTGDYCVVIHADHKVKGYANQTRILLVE
#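 Pyruvate kinase activity monitored as ATP production (luciferase luminescence). Conditions: 0.1 nM enzyme, 0.5 mM PEP, 0.1 mM ADP, 1 h, RT; normalized against uninhibited and no-enzyme wells.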
# Tb PYK inh = blocks Trypanosoma brucei pyruvate kinase; Q57TT1; hit rate 0.12% among 410,000; TbPYK enzyme, Kinase-Glo Plus ATP luminescence, 45 min; Potency, µM (doses to about 76.8 µM), for inactives: at the top dose activity, negative = inhibition, usual class: inhibitors; note: % is set by controls: 0 for no effect and ±100 for the full control effect; nearly all actives have a fitted effect of over 50% in size
#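 Assay buffer: 50 mM TEA pH 7.2, 100 mM KCl, 10 mM MgCl2, 0.05% BSA, 0.01% Tween-20. Pyruvate kinase from T. brucei plus substrate met compound, then ADP (130 uM final). Luminescence was read post 45 min RT.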
# NS1 inh = inhibitors of influenza NS1 protein function | Potency, µM (top dose mostly 46.1 µM), for the others: at the top dose activity, positive = more growth | hit rate 0.4% among 270,000 | AID 2326; calls by dose curve; note: actives are rising curves; nearly all actives have a fitted effect of over 50% in size
#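 Growth recovery, yeast-based: influenza A NS1 expressed in S. cerevisiae causes slow growth, and suppressors are detected by OD600. The parent strain without NS1 is used as positive control.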
# * marks the source's active call; other numbers are inactive results; u = inconclusive; x = no result given; [ ] = dose if it differs, or a comment. Unless noted, calls come from the whole dose curve; as a rule, active = well fitted curve in the direction sought with a large enough effect; inconclusive = small, poorly fitted or top-dose-only effect, or another doubt; inactive = no such curve, though single readings can be large; an effect the other way counts as inactive or inconclusive. Potency is the fitted concentration of half-maximal effect.
SMILES,Sm TGR inh,RE007 growth inh,Giardia FBPA inh,LmPK inhibitor,Tb PYK inh,NS1 inh
Cc1ccc(C(=O)CSc2nc(N)cc(=O)[nH]2)cc1C,0%,-9%,u,1%,0%,u
COC(=O)C1=C(C)N(CCc2ccc(OC)c(OC)c2)C(=O)/C1=C\c1ccc(O)cc1,28µM*,x,u,1%,-13%,0%
CCOC(=O)NC1(NCc2ccccc2)Oc2ccccc2O1,32µM*,-21%,-14%,-7%,-19%,-3%
CCc1ccc(S(=O)(=O)c2nnn3c2nc(Nc2ccc(F)cc2)c2cc(Cl)ccc23)cc1,7%,x,x,x,0%,x
Cc1ccc(S(=O)(=O)Nc2cc(C)c(O)c(Sc3n[nH]c(C)n3)c2)cc1,45µM*,2%,u,-6%,-17%,16%
CC(=O)Oc1ccc(/C=C2/CCc3ccccc3C2=O)cc1,-4%,u,3%,14µM*,u,-53%
Oc1ccc2ccccc2c1/C=N/n1cnnc1,-17%,-1%[3.69 µM],-2%,-3%,x,-12%
Cc1cccc(CNC(=O)Cn2ccc3cc(S(=O)(=O)N4CCC(C)CC4)ccc32)c1,1%,x,x,x,-18%,x
CCOC(=O)CNc1oc(-c2ccccc2)nc1-c1ccccc1,x,x,0%,x,x,x
O=C(O)Cc1sc(N/N=C\c2ccncc2)nc1-c1ccccc1,0.25µM*,20%,0%,7%,-18%,19%
O=C(CN1C(=O)COc2ccc(S(=O)(=O)N3CCCCCC3)cc21)NCCc1ccccc1,5%,x,x,x,-5%,x
Cc1cccc(CNc2cc(-c3cccnc3)ncn2)c1,x,x,0%,x,x,x
COc1ccc(N2CC(NC(=O)c3ccco3)CC2=O)cc1OC (stereo not drawn),0%,x,x,x,-6%,x
O=[N+]([O-])c1c(Nc2cccc(O)c2)cc(Cl)c2nonc12,0.35µM*,-15%,0%,5%,8%,-111%
CCOC(=O)c1c(NC(=O)c2cc3ccccc3c(=O)o2)sc2c1CCCC2,-2%,x,x,x,-1%,x
O=C1C(=Cc2ccccc2[N+](=O)[O-])Cc2ccccc21,x,2.5µM*,x,x,-5%,x
CC12CN3CC(C)(CN(C1)C3c1c[nH]c3ccccc13)C2=O (stereo not drawn),x,-3%,0%,4%,-5%,2%
CCOc1ccc(S(=O)(=O)NCC(c2ccco2)S(=O)(=O)c2ccc(C)cc2)cc1 (stereo not drawn),0.32µM*,x,x,x,1%,x
O=C1CC(c2ccccc2)Cc2[nH]c(=O)c(-c3nc(-c4ccc(Cl)cc4)cs3)cc21 (stereo not drawn),0%,x,x,x,4%,x
O=C(O)C(Cl)(c1ccccc1)c1ccccc1,x,x,x,x,x,0%
CCN1CCN(C(c2cccc(Cl)c2)c2c(O)cc(C)n(CCOC)c2=O)CC1 (stereo not drawn),5.6µM*,x,x,x,-7%,x
Cc1ccc(-n2nc(-c3ccco3)cc2C(=O)O)c(C)c1,11µM*,-10%,-17%,9%,-6%,u
CNS(=O)(=O)c1cn(CC(=O)N2CCN(c3cc(C)ccc3C)CC2)cc1S(=O)(=O)NC,-2%,x,x,x,0%[15.4 µM],x
O=C(Nc1ccc(F)cc1C(F)(F)F)C1CCN(c2ncccn2)CC1,-3%,x,x,x,-6%,x
CCc1ccc(NC(=O)C(=O)NCC(c2ccc3c(c2)OCO3)N2CCN(C)CC2)cc1 (stereo not drawn),2%,x,x,x,0%,x
SMILES,Sm TGR inh,RE007 growth inh,Giardia FBPA inh,LmPK inhibitor,Tb PYK inh,NS1 inh
C=CCn1c(N)cc(=O)nc1SCC(=O)N1CCN(c2ccc(F)cc2)CC1,28µM*,-7%,-3%,0%,-23%,12%
O=C(Cc1ccc(Cl)cc1)NCC(c1cccs1)S(=O)(=O)c1ccccc1 (stereo not drawn),8%,x,x,x,-4%,x
COc1ccc(Cc2nc3ccc(C(=O)NCc4cc(Br)ccc4OC)cc3o2)cc1,5%,x,x,x,0%,x
Cc1ccc(C(=O)O)cc1N1C(=O)c2cccc3c([N+](=O)[O-])ccc(c23)C1=O,14µM*,2%,-13%,14%,-17%,7%
Oc1cc2c(cc1CN1CCc3ccccc3C1)OCO2,2.5µM*,3%,x,2%,-8%,4%
Cc1cc(C)c2c(CCl)cc(=O)oc2c1,10µM*,12%,-8%,-3%,-1%,-30%
Cc1nn(C(C)C(=O)NC2CCC(C)CC2)c(=O)c2cc3sccc3n12 (stereo not drawn),1%,x,x,x,4%,x
CCN(CC)S(=O)(=O)c1cc(NC(=O)Cn2ncc(Cl)c(Cl)c2=O)ccc1C,0.56µM*,9%,1%,0%,0%,3%
COc1ccc(S(=O)(=O)N2CCCN(CC(=O)Nc3ccc(OC)c(Cl)c3)CC2)cc1,32µM*,32%,-25%,1%,-4%,-33%
CCCC(=O)Nc1ccc(Cl)c(NC(=O)c2cccnc2)c1,4%,5%,-3%,-1%,6%,-7%
COc1ccccc1S(=O)(=O)Cc1ccc(C(=O)NC(C)c2ccc3c(c2)OCCO3)o1 (stereo not drawn),40µM*,11%,4%,2%,-4%,1%
CCCCNC(=O)C1CCC(Cn2c(=O)c3sccc3n(CC(=O)Nc3ccccc3)c2=O)CC1 (stereo not drawn),0%,x,x,x,1%,x
COc1cccc(CNCCc2ccc3c(c2)OCO3)c1OC,40µM*,-14%,-25%,-1%,8%,-2%
O=C(COC(=O)C1CC2C=CC1C2)NCc1ccc(F)cc1 (stereo not drawn),-11%,4%,3%,0%,-13%,-5%
COc1ccc(-n2c(-c3ccc(Cl)cc3Cl)n[nH]c2=S)c(OC)c1,-12%,8%,11%,u,-21%,-2%
N#Cc1nc(COc2ccccc2F)oc1NCCCn1ccnc1,25µM*,-4%,2%,2%,-1%,-7%
Cc1cc(=O)c(C(=O)N[C@@H](C(=O)N[C@@H]2C(=O)N3C(C(=O)O)=C(CSc4nnnn4C)CS[C@H]23)c2ccc(O)cc2)c[nH]1,x,x,x,x,-12%,x
C=CCn1c(SCc2ccccc2)nc2scc(-c3ccc(C)o3)c2c1=O,u,-3%,2%,-2%,-10%,9%
C#CCNC(=O)C1=C[C@H](C2CCCCC2)C[C@H](OCCCCO)O1,13µM*,2%,-15%,8%,-1%,0%
COc1ccc(N2C(=O)CC(N(C)CCc3ccc(OC)c(OC)c3)C2=O)cc1 (stereo not drawn),-1%,22µM*,1%,4%,4%,1%
COCCn1c(C)cc(/C=C(\C#N)C(=O)OCC(=O)Nc2ccc(S(N)(=O)=O)cc2)c1C,40µM*,-6%,x,x,-4%,x
